High-throughput results from PubChem BioAssay.
Rows were chosen to be rich in hits. Some 1.3% of all compounds tested hit in one or more screens of this group.
IL-2 act: qHTS of IL-2 Activators. IL-2 activation reporter assay, cell-based qHTS; stimulated with anti-CD3/CD4/CD28 beads; in transgenic mouse T cells. activation, % (series mostly up to about 46 µM). hit rate 0.065% among 360,000. AID 652025, 2013; note: 0% is about no effect
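Screening format: compound pinned onto unstimulated transgenic mouse T cells, 60 min incubation, then anti-CD3/anti-CD4/anti-CD28 bead stimulation for 18 hours at 37 degrees C, followed by EGFP and DsRed detection.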
PKM2 act: qHTS Assay for Activators of Human Muscle isoform 2 Pyruvate Kinase; purified PKM2, Kinase-Glo ATP luminescence, activation; response scale: 0% is enzyme alone, no compound; AID 1631, 2009; Potency, µM (series often up to 57.5 µM), inactives show at the top dose activation, hits mostly activators; hit rate 0.34% among 260,000; active = well fitted activation curve with a large enough effect; inconclusive = small, poorly fitted or top-dose-only effect; inactive = no such curve, though single readings can be large or run the other way; note: potency is the fitted concentration of half-maximal effect; % is set by controls: 0 for no effect and ±100 for the full control effect; nearly all actives have a fitted effect of over 55% in size
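Kinase-Glo luminescence reports ATP generated from ADP (0.1 mM) and PEP (0.5 mM) by purified hPK-M2 after 1 h at room temperature, pH 7.2 imidazole buffer; intermediate enzyme activity allows detecting inhibitors and activators.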
TRPML1 ag: qHTS for Agonists of the Human Mucolipin Transient Receptor Potential 1 (TRPML1) | Mucolipin-1 (Homo sapiens), Q9GZU1 | TRPML1-expressing cells, Ca2+ dye fluorescence, FDSS | activation, % (test concentration not listed) | hit rate 0.12% among 410,000 | AID 624414, 2012; note: 0% is about no effect
Target sequence (Q9GZU1 whole entry, looked up): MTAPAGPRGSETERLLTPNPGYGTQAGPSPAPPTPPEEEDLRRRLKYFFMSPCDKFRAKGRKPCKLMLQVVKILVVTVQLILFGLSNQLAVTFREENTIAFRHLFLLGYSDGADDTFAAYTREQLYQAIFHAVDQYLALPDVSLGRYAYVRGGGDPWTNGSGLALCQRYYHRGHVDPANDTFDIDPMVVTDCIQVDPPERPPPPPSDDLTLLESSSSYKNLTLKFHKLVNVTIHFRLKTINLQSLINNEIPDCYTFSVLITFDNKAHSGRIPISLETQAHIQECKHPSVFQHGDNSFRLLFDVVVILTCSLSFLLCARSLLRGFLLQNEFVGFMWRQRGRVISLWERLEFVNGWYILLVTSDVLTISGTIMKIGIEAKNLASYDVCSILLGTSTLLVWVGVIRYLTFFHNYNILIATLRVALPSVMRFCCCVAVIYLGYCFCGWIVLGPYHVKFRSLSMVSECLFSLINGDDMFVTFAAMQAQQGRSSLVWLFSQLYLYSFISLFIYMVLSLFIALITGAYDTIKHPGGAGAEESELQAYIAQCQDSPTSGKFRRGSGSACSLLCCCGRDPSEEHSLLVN
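Calcium fluorescence on an FDSS kinetic reader gave the read-out. Tet-induced TRPML1-DL cells were plated overnight, dye-loaded (Ca8 with quencher, 45-90 min, room temperature, dark), then read 110 s after compound addition, and again 110 s after 4uM final 54-4 (EC80).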
TRPML1 inh: qHTS for Inhibitors of the Human Mucolipin Transient Receptor Potential 1 (TRPML1). AID 624415, 2012. hit rate 0.02% among 390,000. activity change, negative = inhibition, % (no concentration beside the values). TRPML1-inducible cells, Ca2+ dye fluorescence, FDSS; active compounds read low; inhibition of EC80 agonist-evoked calcium signal; in the data active = activity change below about -50%; inconclusive = between about -30% and that limit;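 note: stimulus is agonist 54-4 at its EC80 concentration; % is set by controls: 0 for no effect and ±100 for the full control effect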
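TRPML1-DL cells, Tet-induced overnight (~16 h, 37 °C) at 1,500 cells/well, were loaded with Ca8 no-wash dye plus quencher for 45-90 min at room temperature. Compounds were pinned during FDSS kinetic reading; agonist 54-4 at EC80 (4 uM final) then added.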
PTAP TSG101 blk: qHTS Assay for Iinhibitors of HIV-1 Budding by Blocking the Interaction of PTAP/TSG101; AID 493005, 2010; Potency, µM (highest dose often 115 µM), for the others: at the highest dose activity change, negative = inhibition, hits mostly inhibitors; 340,000 tested, under 10 active; Tumor susceptibility gene 101 protein (Homo sapiens), Q99816; Fluorescence polarization, FITC-PTAP peptide / Tsg101 binding; active = well fitted inhibition curve with a large enough effect in the main read-out, with a control signal flat, not every such curve was filed as active; inconclusive = small, poorly fitted or top-dose-only effect, or effect the other way, or a change in a side signal; inactive = no such curve, though single readings can be large or run the other way; note: potency is the fitted concentration of half-maximal effect; % of control where 0% means no effect
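Tsg101 binding domain (10 uM final) was mixed with compound and a FITC-labeled PTAP peptide (50 nM final) in HEPES pH 7.5 buffer with NaCl, Tween 20, EDTA and TCEP; fluorescence polarization was read after 20 min at r.t.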
BRCA1 expr act: qHTS Assay to Identify Small Molecule Activators of BRCA1 Expression; MCF7-BRCA1-FFLuc reporter, luminescence, 48 h; response scale: scaled: vehicle 0%, 10 µM genistein 100%; Potency, µM (highest dose often 46.1 µM), inactives show at the highest dose activation, hits mostly activators; hit rate 1.1% among 380,000; active = well fitted activation curve with a large enough effect; inconclusive = small, poorly fitted or top-dose-only effect; inactive = no such curve, though single readings can be large or run the other way; note: potency is the fitted concentration of half-maximal effect; nearly all actives have a fitted effect of over 80% in size
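MCF7-BRCA1-FFLuc, 2000 cells/well; 2 h attach, 37 °C/5% CO2; compound 48 h; luciferase substrate 15 min; luminescence end-point. Norm. to genistein 10 microM max activation and DMSO; concentration-response curves fitted.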
* marks the source's active call; other numbers are inactive results; ? = inconclusive; . = no result given; [ ] = remark or other dose. Cut-off read from the data, not from the text of the source, unless noted: active = activation above about 50%; inconclusive = mostly about 30% to 49%; inactive = weaker than that.

SMILES	IL-2 act	PKM2 act	TRPML1 ag	TRPML1 inh	PTAP TSG101 blk	BRCA1 expr act
Cc1ccc(NS(=O)(=O)c2ccc3c(c2)NC(=O)C(C)C(=O)N3)cc1F (stereo not given)	.	.	0.6	-16.6	.	.
O=C(NCCCc1ccccc1)c1ccc(F)cc1	0.6	-0.6%[11.5 µM]	0.5	-13.9	0.2%	7.08µM*
Cn1cccc1/C=N\NC(=O)C1COc2ccccc2O1 (stereo not given)	0.2	.	84.6*	-7.1	-6.2%	0.3%
C(/C=C/c1ccccc1)=N/N1CCN(c2ccccc2)CC1	-0.6	2.8%	0.1	-6.6	0.0%	7.94µM*
c1ccc(OCCSc2ncnc3nc[nH]c23)cc1	0.5	.	-0.5	0.1	-2.4%	8.91µM*
CCOc1ccc2c(c1)C(=O)c1cc(OCC(=O)O)ccc1-2	-0.4	-2.5%	0.1	-2.5	0.6%	0.0%
CC(C)c1ccc(/C=N/NC(=O)C2CCCC2)cc1	-3.8	-0.3%	1.0	20.0	-1.2%	60.3%
O=C(NCCc1ccccc1)c1cccc(NC(=O)C2CCCCC2)c1	-0.6	.	-1.1	2.9	-3.0%	84.1%
CS(=O)(=O)Nc1ccc(C2=NN(S(C)(=O)=O)C(c3ccc4c(c3)OCO4)C2)cc1 (stereo not given)	1.1	6.2%	0.0	-5.9	13.5%	4.47µM*
COc1ccc(-c2nnc(N)s2)cc1	0.4	-7.6%	-0.9	7.3	-5.4%	24.5%
CCn1cc([N+](=O)[O-])c(C(=O)N2N=C(c3ccc(Cl)c(Cl)c3)CC2c2ccccc2O)n1 (stereo not given)	-4.0	22.4µM*	0.9	-6.7	0.6%	-68.7%
CCC(CO)Nc1ccn2nc(-c3cccs3)cc2n1 (stereo not given)	-0.4	.	-0.3	.	.	5.62µM*
O=C(Nc1ccc(C(=O)O)cc1)/C(=C\C=C\c1ccccc1)NC(=O)c1cccc(Br)c1	-2.4	4.5%	1.1	-3.2	-3.1%	-36.1%
C/C(=N\OCc1ccc(C#N)cc1)c1ccc(S(=O)(=O)N(C)C)cc1	-0.3	.	0.2	6.3	0.0%	7.08µM*
CCN1/C(=C/c2ccc3cc(C)ccc3[n+]2CC)Sc2cc(C)c(C)cc21	0.7	-11.6%	16.5	2.0	3.4%	-52.1%
CCOn1c(=O)c(-c2cc3ccccc3o2)[n+]([O-])c2ccccc21	51.9*	1.0%	0.0	23.5	-2.6%	4.9%
O=C(COC(=O)C1CC1)Nc1ccc(N=Nc2ccccc2)cc1	1.1	0.7%	0.3	-8.7	-3.8%	2.51µM*
CN1CCN(c2nc3ccccc3nc2C(C#N)C(=O)OC2CCCCC2)CC1 (stereo not given)	-2.1	-4.5%	0.2	9.5	-3.6%	1.5%
O=C(/C=C/c1ccc(F)cc1)N1CCCN(C(=O)/C=C/c2ccc(F)cc2)CC1	-6.2	-0.9%	1.3	-3.7	-3.1%	-4.1%
COc1ccccc1C(=O)COC(=O)c1cc(=O)[nH]c2ccccc12	-4.6	.	1.1	16.8	-2.8%	-0.9%
COC(=O)c1cnc(SCc2ccc(Cl)cc2)n1C	-0.4	4.8%	3.0	-11.0	0.3%	11.2µM*
COc1cccc(/C=C/C(=O)c2ccc[nH]2)c1	2.1	-13.9%	0.4	10.7	-1.4%	7.94µM*
O=C(NC(=O)c1ccc(Cl)cc1)OC1CCCCC1	-3.3	1.3%	0.2	14.3	-0.9%	12.6µM*
C=Nc1ccc(/C=C/c2ccnc3ccccc23)cc1	.	.	7.9	.	.	.
O=C(NCc1ccco1)Nc1ccc(Br)cc1Cl	-1.4	-12.4%	1.1	14.2	-3.2%	12.6µM*
SMILES	IL-2 act	PKM2 act	TRPML1 ag	TRPML1 inh	PTAP TSG101 blk	BRCA1 expr act
CCN(Cc1ccccc1)S(=O)(=O)c1ccc(N2CCCCS2(=O)=O)cc1	.	.	-0.6	4.8	.	.
CCC(=O)/C=C1/Sc2ccccc2N1CC	-2.1	5.4%	2.0	-3.5	-1.6%	-36.4%
Cc1cc(CN(C)C(=O)c2cc(COc3ccc(F)cc3Cl)on2)n[nH]1	-2.9	-0.8%	-0.1	21.2	0.2%	7.94µM*
Cc1ccc(-n2c3nc(=O)[nH]c(=O)c-3cc3c(C)nn(-c4ccccc4)c32)cc1Cl	.	.	-0.7	-9.3	.	5.8%
O=C(CNC(=S)NC(=O)C1CCCCC1)c1ccccc1	1.4	-0.8%	0.8	-10.7	-2.8%	6.31µM*
CCCCN1C(=O)/C(=C/C=C2\Oc3ccccc3N2CC)SC1=S	-57.2	-0.3%	?	4.6	?	-1.9%
COc1ccc2c(COC(=O)c3n[nH]c4ccccc34)cc(=O)oc2c1	1.2	-11.8%	1.3	3.8	0.4%	4.47µM*
COc1cc(Cl)ccc1OCc1cc(C(=O)N2CCN(C)CC2)no1	-3.0	.	0.1	-8.1	-4.9%	15.1%
CSc1ccccc1-c1nc(-c2ccncc2)no1	-3.1	.	-0.6	18.4	0.3%	3.16µM*
Cn1c(SCC(=O)N/N=C/c2ccco2)nc2ccccc21	0.9	8.2%	0.3	-18.4	-1.2%	-3.6%
O=C(Nc1ccc(NC(=O)C2CC2)cc1)c1cccs1	-1.6	-6.3%	0.2	-1.3	0.6%	10µM*
O=Cc1ccc2[nH]ccc2c1	.	.	-0.4	.	.	.
COc1ccc(C2OC(=O)CC2C(=O)NCc2ccc(F)cc2)cc1OC (stereo not given)	-1.6	3.7%	0.5	-7.8	-3.9%	-12.9%
O=C(/C=C/c1ccc2c(c1)OCO2)N1CCCCC1	0.8	-7.9%	0.2	-5.0	-4.5%	3.55µM*
Cc1c(Cl)cccc1Nc1nc(N)nc(CSc2ncccn2)n1	0.2	6.4%	0.5	-3.8	-1.1%	10µM*
CCCCn1c(=O)[nH]c2nc3cc(NC(C)=O)ccc3nc2c1=O	-0.1	-10.2%	8.2	-1.9	-4.8%	8.3%
CCOc1ccc(NC(=O)Cn2c(=O)n(-c3ccccc3)c(=O)c3c4c(sc32)CCCC4)cc1	.	.	-0.7	1.7	.	-19.0%
Clc1cc(Cl)cc(Nc2ncnc(-n3cccc3)n2)c1	-0.8	-1.6%	2.1	2.1	0.4%	-34.9%
CC(=O)N1CCN(C(=O)CNC(=O)c2cccs2)CC1	-0.5	.	0.2	1.8	-6.4%	2.3%
CC(=O)Nc1nc(C)c(C(C)=O)s1	1.1	-4.3%	-0.7	-0.3	-14.0%	-28.6%
COC(=O)c1c(SCC(=O)Nc2cccc(Cl)c2C)[nH]c2ccccc2c1=O	.	.	-0.3	-8.3	.	12.5%
Cc1cc(NC(=O)NC(=O)c2ccccc2)no1	-0.3	-2.8%	0.6	-6.9	-2.1%	5.01µM*
CC(=O)Nc1ccc(C(=O)NCCc2ccccc2)cc1	-0.2	-0.8%	-0.5	-17.4	-1.7%	12.6µM*
